A selection: hits, their analogues and other compounds. The true share with any hit is near 4%.
Gli-Sufu block: Gli-Sufu pathway antagonists, primary screen, luciferase luminescence, Sufu-KO-LIGHT cells, uHTS. Sufu-KO-LIGHT fibroblasts, Gli luciferase reporter luminescence. inhibition, % at 5 µM. AID 588413, 2011. hit rate 0.74% among 340,000;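 active means inhibition above about 55%, limit read from the data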;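 further: 0% = DMSO-treated cells and 100% = wells with medium but no cells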
Jurkat NFkB inh: inhibitors of induced NF-kB luciferase reporter, primary screen, TCR NF-kB activation inhibitor project, cell-based, luminescence, uHTS; hit rate 0.53% among 330,000; AID 435003, 2010; inhibition, % at 4 µM; Jurkat, PMA/ionomycin-induced NF-kB luciferase reporter; in the data active means inhibition above about 50%
697 NFkB inh: inhibitors of PMA/ionomycin-induced NF-kB reporter, 697 cells, primary screen, B-cell NF-kB inhibitor project, cell-based, luminescence, uHTS. 697 B-cell NF-kB luciferase reporter, 16 h. inhibition, % at 4 µM. hit rate 0.33% among 330,000. AID 435022, 2010; in the data active means inhibition above about 35%
Mdm2-MdmX inh: inhibitors of human Mdm2-MdmX association, primary screen, cell-based, luminescence, split luciferase, SaOS-2, uHTS. hit rate 3% among 330,000. AID 485346, 2010. SaOS-2 split-luciferase Mdm2/MdmX complementation. Protein Mdm4 (Homo sapiens) + E3 ubiquitin-protein ligase Mdm2 (Homo sapiens), …. inhibition, % at 8 µM;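 active means inhibition of at least 50% at 8 µM in the primary screen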
Target sequence (O15151 whole entry, looked up): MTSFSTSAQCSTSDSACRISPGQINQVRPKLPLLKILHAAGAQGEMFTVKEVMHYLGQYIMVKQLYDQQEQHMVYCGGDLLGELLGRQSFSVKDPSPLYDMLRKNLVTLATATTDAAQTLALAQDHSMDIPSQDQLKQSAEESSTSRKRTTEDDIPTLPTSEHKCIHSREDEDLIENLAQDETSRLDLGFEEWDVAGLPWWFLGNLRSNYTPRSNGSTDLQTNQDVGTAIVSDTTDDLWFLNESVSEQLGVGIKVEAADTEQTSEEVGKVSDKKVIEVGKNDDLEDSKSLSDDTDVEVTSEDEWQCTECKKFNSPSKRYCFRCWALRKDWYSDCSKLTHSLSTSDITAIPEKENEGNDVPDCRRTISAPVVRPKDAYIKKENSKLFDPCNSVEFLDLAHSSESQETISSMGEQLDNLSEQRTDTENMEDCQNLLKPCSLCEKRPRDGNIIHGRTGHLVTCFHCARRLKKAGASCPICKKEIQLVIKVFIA
Target sequence (Q00987 whole entry, looked up): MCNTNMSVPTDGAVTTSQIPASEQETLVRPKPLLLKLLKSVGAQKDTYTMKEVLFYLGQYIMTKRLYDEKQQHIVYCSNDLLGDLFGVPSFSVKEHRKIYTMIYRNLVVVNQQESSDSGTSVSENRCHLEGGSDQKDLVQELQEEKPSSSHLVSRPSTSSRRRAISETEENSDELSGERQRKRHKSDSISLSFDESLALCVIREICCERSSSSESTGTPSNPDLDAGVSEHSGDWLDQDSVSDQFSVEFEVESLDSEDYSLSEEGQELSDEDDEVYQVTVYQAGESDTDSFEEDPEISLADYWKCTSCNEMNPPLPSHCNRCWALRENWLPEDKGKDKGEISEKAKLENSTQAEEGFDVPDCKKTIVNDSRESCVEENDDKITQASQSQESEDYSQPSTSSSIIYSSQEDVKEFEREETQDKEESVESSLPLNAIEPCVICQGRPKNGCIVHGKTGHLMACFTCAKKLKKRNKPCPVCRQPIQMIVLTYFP
Beta cell apopt: inhibitors of cytokine-induced beta cell apoptosis, primary screen, luminescence; INS-1E cytokine-induced death, ATP luminescence, 48 h; percent of positive-control rescue, neutral wells zero; protection from apoptosis, % (no concentration beside the values); hit rate 0.8% among 300,000;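 active means Every replicate reaches about 75%, or at least half do and their mean reaches it too, limit read from the data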;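 further: 0% = cytokine-treated negative control wells and 100% = positive control rescue; higher means more ATP so stronger rescue from cytokine killing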
Jurkat NFkB conf: PMA/ionomycin-induced NF-kB reporter inhibitors, Jurkat retest, confirmation, T-cell NF-kB inhibitor project, cell-based, luminescence, single concentration; shares compounds with Jurkat NFkB inh; Jurkat NF-kB luciferase, 16 h; inhibition, % at 4 µM; hit rate 27% among 2,700; AID 435020, 2010;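 active means inhibition reaching about 45% at 4 µM in either replicate, limit read from the data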;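 further: plate controls were PMA/ionomycin stimulated DMSO wells for no effect and unstimulated DMSO wells for full effect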
The depositor's hits bear a star; · = not tested or not shown.

SMILES	Gli-Sufu block	Jurkat NFkB inh	697 NFkB inh	Mdm2-MdmX inh	Beta cell apopt	Jurkat NFkB conf
CC1(C)CCC[C@]2(C)[C@H]3CC(=O)O[C@]3(C)CC[C@@H]12	3	-8	-2	-6	-7	·
Cc1ccc(-n2nnnc2-c2cnc3ccc(Cl)cc3c2-c2ccccc2)cc1	5	59*	-7	48	11	22
O=C(Nc1ncc(Cc2cccc(Cl)c2Cl)s1)c1ccc([N+](=O)[O-])cc1	-3	4	-18	46	·	·
CC(=O)N1N=C(c2ccco2)CC1c1ccco1 (configuration not stated)	-4	4	1	7	-8	·
O=C(Nc1nccs1)C(c1ccccc1)N1CCCC1 (configuration not stated)	6	4	5	-1	-10	·
CN1C(=O)NC(c2ccc(C(F)(F)F)cc2)C2=C1CC(C)(C)CC2=O (configuration not stated)	1	-19	-12	-5	4	·
CCCc1cc(C(=O)Nc2cc(C)ccc2O)no1	48	92*	32	-83	8	61*
CN(c1ccc(Cl)cc1)c1cc(=O)n(C)c2ccccc12	23	-1	20	47	-4	·
O=C(Nc1ccc(Br)cc1)c1ccc2c(c1)OCO2	-102	-151	-238	-126	6	-123
Cn1ncc([N+](=O)[O-])c1C(=O)N1CCCCCC1	12	9	30	15	·	·
O=C(O)c1ccc(-c2ccc(-c3ccccc3)cc2)s1	·	61*	-73	-117	-2	46
CC(C)c1c(C(=O)N/N=C/c2ccc3c(c2)OCO3)nnn1-c1nonc1N	-9	13	11	24	5	·
O=C(COc1cc2oc(=O)c3c(c2cc1Cl)CCC3)NCc1ccccn1	13	-3	0	10	-1	·
CCOCCCN(CCC#N)C(=O)C1CCN(S(=O)(=O)c2ccc(-n3cnnn3)cc2)CC1	-4	9	9	15	2	·
COC(C/C=C\C(=O)[C@@H](C)OCc1ccccc1)OC	·	6	4	11	-4	·
Cc1cc(C)cc(C(=O)Nc2nc3ccccc3[nH]2)c1	17	-87	-75	-55	34	·
Cc1ccc2oc(=O)c3cc(C(=O)NCCCN4CCN(C)CC4)sc3c2c1	14	-4	5	30	6	·
CC(C)(C)C(=O)N/C(N)=N/c1nc2ccccc2o1	-101	-156	-226	-136	4	-141
COc1ccc(N2C(=O)C(C)(C)C2c2c(O)ccc3ccccc23)cc1 (configuration not stated)	9	-12	-8	3	2	·
COc1ccc(NS(=O)(=O)c2cc(NC(=O)c3ccco3)ccc2N2CCCC2)cc1	0	62*	-112	33	1	8
COc1ccccc1C1C(C#N)=C(N)N(N(C)C)C2=C1C(=O)CC(C)(C)C2 (configuration not stated)	·	8	-1	-3	2	·
Cc1cc(C(=O)COC(=O)c2n[nH]c3ccccc23)c(C)n1C	-88	-133	-138	-40	1	·
Cc1ccc(Nc2nc(/N=C/NO)n[nH]2)cc1C	-12	-22	4	-8	-4	·
COc1ccccc1NC(=O)c1ccc(-c2ccc(Br)cc2)o1	-11	57*	-45	38	3	10
COc1ccc(NS(=O)(=O)c2cccc(C(=O)NNC(=O)c3cc(C)oc3C)c2)cc1	-5	-2	8	10	4	·
SMILES	Gli-Sufu block	Jurkat NFkB inh	697 NFkB inh	Mdm2-MdmX inh	Beta cell apopt	Jurkat NFkB conf
Cc1ccc(S(=O)(=O)N2CCCCC2CCNC(=O)C(=O)NCc2cccnc2)cc1 (configuration not stated)	4	62*	6	33	7	17
Cc1ccnc(N/N=C/c2ccccc2)n1	-69	-75	-69	-20	2	·
Cc1cccc(NC(=O)/C=C/c2cccs2)n1	-104	-167	-159	-73	0	-67
CCOC(=O)c1ccccc1NS(=O)(=O)c1ccc(OCC)cc1	2	62*	-88	39	4	42
Cc1ccc(CS(=O)(=O)Cc2ccc(C(=O)NCCCN3CC(C)CC(C)C3)o2)cc1 (configuration not stated)	11	10	-13	5	-5	·
COc1cccc(C2CC(=O)Nc3cc4c(cc32)CCC4)c1 (configuration not stated)	25	61*	-56	46	26	51*
COc1ccc(-c2cn(Cc3ccc(C(=O)c4ccccc4)cc3)nn2)cc1	-38	-27	-106	-16	106*	·
Cc1ccc(C(=O)NCCS(=O)(=O)N2CCN(c3ccccc3F)CC2)cc1[N+](=O)[O-]	8	0	9	17	1	·
Cc1ccc(O)c(NC(=O)c2cc(-c3ccccc3)on2)c1	14	86*	-25	-9	3	38
COc1ccc(C(=O)/C=C2/c3ccccc3CC(C)(C)N2C)cc1	34	61*	-48	38	5	-9
O=c1c2ccccc2nc(COc2ccccc2)n1/N=C/c1ccc(O)c(O)c1	-3	-2	-46	16	6	·
Cc1ccc(NNC(=O)c2ccno2)cc1Cl	-10	7	-17	-4	99*	·
O=C(O)c1cc(N/N=C/c2cccs2)ccc1Cl	·	-14	-23	1	-3	·
O=C(NCCC1=CCCCC1)c1cc(S(=O)(=O)N2CCOCC2)ccc1F	5	-11	-4	26	-1	·
COc1cc(/C=C/C(=O)NC(C)C2CC3CCC2C3)cc(OC)c1OC (configuration not stated)	-15	22	22	4	3	·
O=C(c1cccc(Cl)c1)N1CCN(S(=O)(=O)c2ccc(Cl)s2)CC1	2	2	16	4	1	·
CNc1nc(OC)nc(N(C#N)CN2C(=O)c3ccccc3S2(=O)=O)n1	-3	18	2	38	2	·

Source: PubChem BioAssay
